Source: PubChem BioAssay AID382 (SGCOxCompounds, 2006)
Active and inactive are the calls of the source. The rule behind the calls is not given here.

What follows are molecules tested against Dual specificity protein kinase CLK1 (Homo sapiens) (UniProt P49759) (assay: CLK1 binders by thermal stabilization, biophysical, recombinant human kinase, DSF (AID 382)). Settings: at 10 µM, protein 2 µM, buffer 10 mM HEPES, pH 7.5, NaCl 150 mM, with 50 µM L-Arg/L-Glu (1:1), active compounds read high.
Dual specificity protein kinase CLK1 (Homo sapiens), sequence (P49759 whole entry, looked up): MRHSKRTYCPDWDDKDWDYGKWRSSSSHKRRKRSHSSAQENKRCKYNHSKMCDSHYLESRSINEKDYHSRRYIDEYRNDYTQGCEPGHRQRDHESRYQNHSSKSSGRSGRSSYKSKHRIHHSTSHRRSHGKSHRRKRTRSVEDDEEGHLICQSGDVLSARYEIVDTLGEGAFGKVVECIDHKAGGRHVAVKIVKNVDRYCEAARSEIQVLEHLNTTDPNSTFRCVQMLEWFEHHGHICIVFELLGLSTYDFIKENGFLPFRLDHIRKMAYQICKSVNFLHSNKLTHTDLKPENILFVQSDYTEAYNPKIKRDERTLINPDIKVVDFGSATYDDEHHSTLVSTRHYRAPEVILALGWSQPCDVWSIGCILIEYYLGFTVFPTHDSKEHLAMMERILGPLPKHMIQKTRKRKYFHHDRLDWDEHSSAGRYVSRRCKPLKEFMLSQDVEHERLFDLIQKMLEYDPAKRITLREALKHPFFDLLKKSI

Tm shift, active:
CC(=O)Nc1cccc(-c2cnc3ccc(N[C@H](CO)C(C)C)nn23)c1 7.4 Celsius
OCC1=C(O)C(O)[C@@H](N2CNc3cc(Cl)c(Cl)cc32)O1 (some centres undefined) 3.1 Celsius
COc1cccc(-c2cnn3ccc(Nc4cccc(Cl)c4)nc23)c1 6 Celsius
Oc1cccc(-c2cnc3ccc(NCC4CC4)nn23)c1 3.9 Celsius
COC(=O)c1ccc(-c2cnc3ccc(NC4CCOCC4)nn23)cc1 4.3 Celsius
O=C1NC(=O)C(c2cn(CCCn3ccnc3)c3ccccc23)=C1Nc1ccccc1 5.8 Celsius
Fc1cccc(-c2cnc3ccc(NC4CCOCC4)nn23)c1 4.5 Celsius
CC(C)[C@@H](CO)Nc1ccc2ncc(-c3cccc(C(F)(F)F)c3)n2n1 5.1 Celsius
CCN(CC)CCNC(=O)c1c(C)[nH]c(/C=C2\C(=O)Nc3ccc(Cl)cc32)c1C 6.6 Celsius
CCC(CO)Nc1ccc2ncc(-c3ccc(CO)cc3)n2n1 (centres undefined) 5.3 Celsius
Nc1ccc(-c2cnn3ccc(Nc4cccc(Cl)c4)nc23)cc1 5.8 Celsius
CCCCc1c(-c2ccc(O)cc2)[nH]c2nccnc12 3.5 Celsius
CC(=O)c1cccc(-c2cnc3ccc(NC4CCOCC4)nn23)c1 5.2 Celsius
CC(=O)Nc1cccc(-c2cnc3ccc(NC4CCOCC4)nn23)c1 8.8 Celsius
O=C1NCc2c1c1c3ccccc3[nH]c1c1[nH]c3ccccc3c21 3.1 Celsius
CNC(=O)c1cc(Oc2ccc(NC(=O)Nc3ccc(C)c(C(F)(F)F)c3)cc2)ccn1 4.9 Celsius
COc1cncc(-c2cnc3ccc(NC4CCOCC4)nn23)c1 3.2 Celsius
COCCNc1ccc2ncc(-c3cccc(C(C)=O)c3)n2n1 5.1 Celsius
COCCNc1ccc2ncc(-c3cccc(C(N)=O)c3)n2n1 3.9 Celsius
